# According to PubChem BioAssay (NCI):
# Compounds without any hit were thinned out: in the full panel of roughly 83,000, 20% have a hit.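 Values shown are percent growth following 48 h exposure of cells in 96-well plates to a single concentration of compound; below 10 was considered active.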 A number with no mark means an inactive call. The source made the active and inactive calls.
# System: SF-268 CNS
# Assay: NCI-60 one-dose screen, 48 h (100 = growth as untreated, 0 = no growth, -100 = all killed)
# Details: 10 µM unless noted
row,Compound,growth
1,O=C(COc1cccc(/C=C2\COc3ccc(Cl)cc3C2=O)c1)c1ccc(Cl)cc1,94.4%
2,Cc1cc(Nc2ccc(C)c(Cl)c2)n2nc(C(F)(F)F)nc2n1,39.4%
3,CN(C)c1ccc(NC(=O)c2ccc(/C=C/C(=O)c3ncc[nH]3)cc2)cc1,56.2%
4,O=[N+]([O-])c1ccccc1/C=N\NC(=S)N/N=C/c1ccccc1[N+](=O)[O-],41%
5,O=C(Oc1cccnc1)c1ccsc1Nc1ccnc(C(F)(F)F)c1,42.6%
6,OC(c1cc2cc(Cl)c(Cl)cc2c2cc(C(F)(F)F)ccc12)C1CCCCN1 (stereo unspecified),-88.6% (active)
7,COc1ccc(-c2cc(-c3ccc(Nc4ccnc5cc(Cl)ccc45)cc3)nc(N3CCOCC3)n2)cc1,72.1%
8,C=C1C(=O)O[C@H]2[C@H]1CC/C(COC(=O)NCCc1ccc(OC)c(OC)c1)=C\CC[C@@]1(C)O[C@@H]21,80.3%
9,O=[N+]([O-])c1ccc2c(c1)Cc1cc(F)ccc1-2,111%
10,CN1CCN(c2nc(NCCCNc3ccnc4cc(Cl)ccc34)c3ccccc3n2)CC1,66.2%
11,Clc1ccc2c(NCCCCNc3nc(N4CCCCC4)nc4ccccc34)ccnc2c1,19.9%
12,NC(=NC1C2CC3CC(C2)CC1C3)Nc1ccc(I)cc1 (stereo unspecified),40.7%
13,CCOc1nc(-c2ccccc2)cc2c(O)c(C(=O)O)[nH]c(=O)c12,99.2%
14,COc1ccc(Nc2cc(C)nc(N3CCN(c4ccnc5cc(Cl)ccc45)CC3)n2)cc1,52.6%
15,Cc1cc(N2CCN(c3ccnc4cc(Cl)ccc34)CC2)nc(N2CCOCC2)n1,87.4%
16,N#Cc1c(N)n(CCNC(=O)c2ccccc2)c2nc3ccccc3nc12,106%
17,COc1ccc(CN2c3ccccc3Sc3ccccc32)c(C(F)(F)F)c1,56.4%
18,CCc1c(Nc2ccccc2C)nc(N)[nH]c1=O,101%
19,CC(=O)c1cc2c(N)c(C(=O)Nc3ccccc3)sc2nc1C,93.1%

row,Compound,growth
1,CCCCC/C(C=C(C#N)C#N)=C/c1ccccc1,81.7%
2,OCCNc1nccc(N2CCN(c3ccnc4cc(Cl)ccc34)CC2)n1,82.7%
3,Cc1cc(N2CCSCC2)nc(NC2CCCC(Nc3ccnc4cc(Cl)ccc34)C2)n1 (stereo unspecified),-39.9% (active)
4,COc1ccc(Nc2c3c4c(cccc4[nH]c2=O)C(=O)c2ccccc2-3)cc1,21.4%
5,O=C1/C(=C/c2ccccc2O)N=C2SCCCN12,99.5%
6,COc1cc2c(cc1O)CC[C@@H]1[C@@H]2CC[C@]2(C)[C@@H](OCCCN(C)C)CC[C@@H]12,-24.3% (active)
7,O=C(Cn1cccc(Nc2ccccc2)c1=O)Nc1ccccc1,107%
8,Cc1cc(N2CCN(c3ccnc4cc(Cl)ccc34)CC2)nc(NC2CCCCC2)n1,47.4%
9,CSc1ccc(SC2c3ccc(C)cc3Oc3nc(N)c(C#N)c(N)c32)cc1 (stereo unspecified),-26.1% (active)
10,O=c1ccccc(-c2ccc(-c3ccco3)cc2)c1O,11%
11,O=C(COc1ccc(/C=C2\CSc3ccccc3C2=O)cc1)Nc1nccs1,99.6%
12,CN(C)CCCNc1c2ccccc2nc2ccccc12,92.9%
13,O=C(Cc1ccc(/C=C/C(=O)c2ncc[nH]2)cc1)Nc1ccccc1,51.5%
14,CC/C=C\C/C=C\C[C@H]1C/C=C2/C(=O)C=C[C@@H]2C/C=C\CCC(=O)O1,21%
15,COc1cccc(-c2nc(SCC(=O)Nc3ccc(C(=O)/C=C/c4ccc(OC)c(OC)c4)cc3)[nH]c(=O)c2C#N)c1,82.9%
16,Cc1cc(N2CCN(C)CC2)nc(NC2CCCC(Nc3ccnc4cc(Cl)ccc34)C2)n1 (stereo unspecified),-2.4% (active)
17,Clc1ccc2nc3nc4ccc[nH]c4cc3c2c1,97.9%
18,COc1ccc2c(c1)C(=O)/C(=C/c1ccccn1)CC2,90.8%
19,COc1ccc(C2Nc3c(c(C(C)(C)C)nn3-c3ccccc3)C(=O)CS2)cc1 (stereo unspecified),98%

# System: SF-295 CNS
# Assay: as above
# Details: 10 µM unless noted
row,Compound,growth
1,O=C(COc1cccc(/C=C2\COc3ccc(Cl)cc3C2=O)c1)c1ccc(Cl)cc1,120%
2,CN(C)c1ccc(NC(=O)c2ccc(/C=C/C(=O)c3ncc[nH]3)cc2)cc1,74.6%
3,O=[N+]([O-])c1ccccc1/C=N\NC(=S)N/N=C/c1ccccc1[N+](=O)[O-],29.8%
4,COc1ccc(-c2cc(-c3ccc(Nc4ccnc5cc(Cl)ccc45)cc3)nc(N3CCOCC3)n2)cc1,94.6%
5,C=C1C(=O)O[C@H]2[C@H]1CC/C(COC(=O)NCCc1ccc(OC)c(OC)c1)=C\CC[C@@]1(C)O[C@@H]21,95.8%
6,O=[N+]([O-])c1ccc2c(c1)Cc1cc(F)ccc1-2,96.5%
7,CN1CCN(c2nc(NCCCNc3ccnc4cc(Cl)ccc34)c3ccccc3n2)CC1,62.5%
8,Clc1ccc2c(NCCCCNc3nc(N4CCCCC4)nc4ccccc34)ccnc2c1,-54.8% (active)
9,NC(=NC1C2CC3CC(C2)CC1C3)Nc1ccc(I)cc1 (stereo unspecified),10.7%
10,CCOc1nc(-c2ccccc2)cc2c(O)c(C(=O)O)[nH]c(=O)c12,104%
11,COc1ccc(Nc2cc(C)nc(N3CCN(c4ccnc5cc(Cl)ccc45)CC3)n2)cc1,15.9%
12,Cc1cc(N2CCN(c3ccnc4cc(Cl)ccc34)CC2)nc(N2CCOCC2)n1,81.1%
13,N#Cc1c(N)n(CCNC(=O)c2ccccc2)c2nc3ccccc3nc12,121%
14,COc1ccc(CN2c3ccccc3Sc3ccccc32)c(C(F)(F)F)c1,2.22% (active)
15,CCc1c(Nc2ccccc2C)nc(N)[nH]c1=O,105%
16,CC(=O)c1cc2c(N)c(C(=O)Nc3ccccc3)sc2nc1C,64.2%
17,CCCCC/C(C=C(C#N)C#N)=C/c1ccccc1,84.4%

row,Compound,growth
1,OCCNc1nccc(N2CCN(c3ccnc4cc(Cl)ccc34)CC2)n1,58%
2,Cc1cc(N2CCSCC2)nc(NC2CCCC(Nc3ccnc4cc(Cl)ccc34)C2)n1 (stereo unspecified),-78.6% (active)
3,COc1ccc(Nc2c3c4c(cccc4[nH]c2=O)C(=O)c2ccccc2-3)cc1,-52.4% (active)
4,O=C1/C(=C/c2ccccc2O)N=C2SCCCN12,98.6%
5,COc1cc2c(cc1O)CC[C@@H]1[C@@H]2CC[C@]2(C)[C@@H](OCCCN(C)C)CC[C@@H]12,-79.8% (active)
6,O=C(Cn1cccc(Nc2ccccc2)c1=O)Nc1ccccc1,106%
7,Cc1cc(N2CCN(c3ccnc4cc(Cl)ccc34)CC2)nc(NC2CCCCC2)n1,18.9%
8,CSc1ccc(SC2c3ccc(C)cc3Oc3nc(N)c(C#N)c(N)c32)cc1 (stereo unspecified),15.3%
9,O=c1ccccc(-c2ccc(-c3ccco3)cc2)c1O,20.5%
10,O=C(COc1ccc(/C=C2\CSc3ccccc3C2=O)cc1)Nc1nccs1,118%
11,O=C(Cc1ccc(/C=C/C(=O)c2ncc[nH]2)cc1)Nc1ccccc1,69.7%
12,CC/C=C\C/C=C\C[C@H]1C/C=C2/C(=O)C=C[C@@H]2C/C=C\CCC(=O)O1,3.94% (active)
13,COc1cccc(-c2nc(SCC(=O)Nc3ccc(C(=O)/C=C/c4ccc(OC)c(OC)c4)cc3)[nH]c(=O)c2C#N)c1,94.5%
14,Cc1cc(N2CCN(C)CC2)nc(NC2CCCC(Nc3ccnc4cc(Cl)ccc34)C2)n1 (stereo unspecified),-71.8% (active)
15,Clc1ccc2nc3nc4ccc[nH]c4cc3c2c1,101%
16,COc1ccc2c(c1)C(=O)/C(=C/c1ccccn1)CC2,78.2%
